In PubChem BioAssay (EPA / NIEHS):
Activity calls are given as the source filed them. Rule for the calls: active = hit-call score of the fitted dose curve at least 0.9, where 1 is the maximum; inactive = score below 0.9.

Columns and labels:
[1] = ATG_E_Box_CIS: Attagene CIS-FACTORIAL HepG2 Assay for human Enhancer Box (E-box) (AID 2282936); settings: HepG2 E-box cis-reporter transcription, actives raise or lower the signal
Method in brief: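 Cells: HepG2 (human liver), transient MRTU transfection. Exposure 24 h. RNA → oligo(dT) RT → PCR → 6-FAM label → HpaI → CE. Activity fitted both directions relative to DMSO.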

[2] = ATG_M_61_CIS: Attagene CIS-FACTORIAL HepG2 Assay for M61 Transcription Factor (Internal Marker) (AID 2282937); settings: HepG2 Attagene CIS-FACTORIAL M61 internal marker reporter; actives raise or lower the signal
Method in brief: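 Readout is reporter mRNA by RT-PCR, fluorescent primer extension and capillary electrophoresis, with gain or loss fitted relative to DMSO. Transfected HepG2 cells carrying endogenous-TF-driven cis reporters were exposed to chemicals for 24 hours.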

[3] = ATG_M_19_CIS: Attagene CIS-FACTORIAL HepG2 Assay for M19 Transcription Factor (Internal Marker) (AID 2282939); settings: HepG2 Attagene CIS-FACTORIAL M19 internal marker reporter; actives raise or lower the signal
Method in brief: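 Transfect HepG2 with MRTU reporter library → dose chemical, 24 h → isolate total RNA, reverse-transcribe with oligo(dT) → PCR, 6-FAM label, HpaI cut (2 h, 37 C) → capillary electrophoresis. Bidirectional fit vs DMSO.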

[4] = ATG_Ets_CIS: Attagene CIS-FACTORIAL HepG2 Assay for human Erythroblast Transformation Specific (ETS) (AID 2282941); settings: HepG2 ETS cis-reporter transcription, actives raise or lower the signal
Method in brief: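 HepG2 cells transiently transfected with cis-promoter reporter transcription units were dosed for 24 h; reporter mRNA was measured by RT-PCR, 6-FAM primer extension, HpaI digestion and capillary electrophoresis, with bidirectional fitting against DMSO baseline.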

[5] = ATG_FoxO_CIS: Attagene CIS-FACTORIAL HepG2 Assay for human Forkhead box O (FoxO) (AID 2282943); settings: HepG2 Attagene cis-reporter, FoxO element, mRNA; actives raise or lower the signal
Method in brief: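 Endogenous transcription factor activity read from multiplexed cis-promoter reporter transcripts in transiently transfected HepG2, 24 h after dosing. Reporter RNA measured via RT-PCR plus capillary electrophoresis of FAM-labeled products; gain or loss relative to DMSO.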

[6] = ATG_GATA_CIS: Attagene CIS-FACTORIAL HepG2 Assay for human GATA Binding Protein (AID 2282944); settings: HepG2 GATA cis-element reporter, Attagene multiplex mRNA; actives raise or lower the signal
Method in brief: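 Transient MRTU transfection, HepG2, 24 h compound exposure. Total RNA → oligo(dT) RT → PCR → 6-FAM primer extension → HpaI cut → CE. Bidirectional fit vs DMSO.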

[7] = ATG_GLI_CIS: Attagene CIS-FACTORIAL HepG2 Assay for human Zinc Finger Protein GLI1 (AID 2282945); settings: HepG2, Attagene cis-factorial reporter mRNA, GLI element; actives raise or lower the signal
Method in brief: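 Bidirectional curve fits relative to DMSO, using reporter mRNA levels from RT-PCR plus capillary electrophoresis. Cells were HepG2 transiently carrying cis-regulated reporter constructs, harvested 24 h after dosing.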

[8] = biological target: Hepatocyte nuclear factor 3-beta (Homo sapiens) (UniProt Q9Y261); assay: ATG_FoxA2_CIS: Attagene CIS-FACTORIAL HepG2 Assay for human Forkhead box A2 (FOXA2) (AID 2282942); settings: HepG2 cis-reporter transcription factor activity, 24 h; actives raise or lower the signal
Sequence of Hepatocyte nuclear factor 3-beta (Homo sapiens) (Q9Y261 whole entry, looked up): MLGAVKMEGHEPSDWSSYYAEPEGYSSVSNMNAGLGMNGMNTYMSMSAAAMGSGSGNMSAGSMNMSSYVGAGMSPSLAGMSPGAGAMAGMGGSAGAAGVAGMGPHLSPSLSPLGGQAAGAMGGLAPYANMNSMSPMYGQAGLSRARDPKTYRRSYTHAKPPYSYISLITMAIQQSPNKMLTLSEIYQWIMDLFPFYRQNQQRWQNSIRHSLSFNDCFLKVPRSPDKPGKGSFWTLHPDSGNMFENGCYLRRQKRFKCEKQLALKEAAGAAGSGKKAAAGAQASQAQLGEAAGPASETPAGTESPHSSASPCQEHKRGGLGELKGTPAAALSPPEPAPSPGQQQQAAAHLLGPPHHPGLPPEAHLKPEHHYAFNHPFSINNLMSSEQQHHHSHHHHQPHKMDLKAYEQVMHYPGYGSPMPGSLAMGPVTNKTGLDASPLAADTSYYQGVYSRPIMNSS
Method in brief: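 Endogenous transcription factor activity is captured via cis-element-driven reporter transcripts in transfected HepG2. Total RNA taken at 24 h post-dosing; labelled RT-PCR products resolved by capillary electrophoresis. Gain or loss fitted versus DMSO.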

[9] = ATG_ERE_CIS: Attagene CIS-FACTORIAL HepG2 Assay for Estrogen Response Element (ERE) (AID 2282940); settings: HepG2 ERE cis-reporter, Attagene RNA transcript; actives raise or lower the signal
Method in brief: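 Transient MRTU transfection of human HepG2; cis-element promoters; 24 h dosing; total RNA → RT (oligo dT) → PCR → 6-FAM primer extension → HpaI digest → CE fluorescence. Bidirectional fit, DMSO baseline.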

In the case of `Nc1nc(N)nc(NC2CC2)n1`, the outcome [1] is reported as “inactive”, the outcome [2] is reported as “inactive” and the outcome [3] is reported as “inactive”. For the same compound, the outcome [4] was “inactive”, the outcome [5] was “inactive” and the outcome [6] was “inactive”. For the same compound, the outcome [7] was “inactive”.
In the case of `CCOP(=O)(NC(C)C)Oc1ccc(SC)c(C)c1` (stereo not drawn), the outcome [1] is reported as “inactive”, the outcome [2] is reported as “inactive” and the outcome [3] is reported as “inactive”. For the same compound, the outcome [4] was “inactive”, the outcome [8] was “inactive” and the outcome [5] was “inactive”. For the same compound, the outcome [6] was “inactive” and the outcome [7] was “inactive”.
For `O=c1ccc(=O)[nH][nH]1`, the outcome [1] was “inactive”, the outcome [2] was “inactive” and the outcome [3] was “inactive”. For the same compound, the outcome [4] was “inactive”, the outcome [5] was “inactive” and the outcome [6] was “inactive”. The outcome [7] was “inactive”.
In the case of `CCOP(=S)(OCC)Oc1cc(C)nc(C(C)C)n1`, the outcome [1] is reported as “inactive”, the outcome [2] is reported as “inactive” and the outcome [3] is reported as “inactive”. The outcome [4] was “inactive”, the outcome [5] was “inactive” and the outcome [6] was “inactive”. The outcome [7] was “inactive”.
In the case of `CNc1cnn(-c2cccc(C(F)(F)F)c2)c(=O)c1Cl`, the outcome [1] is reported as “inactive”, the outcome [2] is reported as “inactive” and the outcome [3] is reported as “inactive”. The outcome [4] was “inactive”, the outcome [8] was “inactive” and the outcome [5] was “inactive”. The outcome [6] was “inactive” and the outcome [7] was “inactive”.
For `CN1COCN(Cc2cnc(Cl)s2)C1=N[N+](=O)[O-]`, the outcome [1] was “inactive”, the outcome [2] was “inactive” and the outcome [3] was “inactive”. For the same compound, the outcome [4] was “inactive”, the outcome [5] was “inactive” and the outcome [6] was “inactive”. For the same compound, the outcome [7] was “inactive”.
For `CCc1cccc(C)c1N(C(=O)CCl)C(C)COC` (stereo not drawn), the outcome [1] was “inactive”, the outcome [2] was “inactive” and the outcome [3] was “inactive”. The outcome [4] was “inactive”, the outcome [5] was “inactive” and the outcome [6] was “inactive”. The outcome [7] was “inactive”.
For `Nc1c(Cl)cc([N+](=O)[O-])cc1Cl`, the outcome [1] was “inactive”, the outcome [2] was “inactive” and the outcome [3] was “inactive”. For the same compound, the AC50 [9] was 28.2 µM (active), the outcome [4] was “inactive” and the outcome [5] was “inactive”. The outcome [6] was “inactive” and the outcome [7] was “inactive”.
For `CCCCOC(=O)c1ccccc1C(=O)O`, the outcome [1] was “inactive”, the outcome [2] was “inactive” and the outcome [3] was “inactive”. The outcome [4] was “inactive”, the AC50 [8] was 81.4 µM (active) and the outcome [5] was “inactive”. The outcome [6] was “inactive” and the outcome [7] was “inactive”.
With `CCNc1nc(Cl)nc(NC(C)(C)C#N)n1` the outcome [1] was “inactive”, the outcome [2] was “inactive” and the outcome [3] was “inactive”. The outcome [4] was “inactive”, the outcome [5] was “inactive” and the outcome [6] was “inactive”. For the same compound, the outcome [7] was “inactive”.
For `CCCSP(=O)(OCC)Oc1ccc(Br)cc1Cl` (stereo not drawn), the outcome [1] was “inactive”, the outcome [2] was “inactive” and the outcome [3] was “inactive”. For the same compound, the outcome [4] was “inactive”, the outcome [5] was “inactive” and the outcome [6] was “inactive”. The outcome [7] was “inactive”.
In the case of `CSC1=N[C@@](C)(c2ccccc2)C(=O)N1Nc1ccccc1`, the outcome [1] is reported as “inactive”, the outcome [2] is reported as “inactive” and the outcome [3] is reported as “inactive”. For the same compound, the outcome [4] was “inactive”, the outcome [5] was “inactive” and the outcome [6] was “inactive”. The outcome [7] was “inactive”.
In the case of `CCCCOC(=O)[C@@H](C)Oc1ccc(Oc2ccc(C#N)cc2F)cc1`, the outcome [1] is reported as “inactive”, the outcome [2] is reported as “inactive” and the outcome [3] is reported as “inactive”. The outcome [9] was “inactive”, the outcome [4] was “inactive” and the outcome [5] was “inactive”. The outcome [6] was “inactive” and the outcome [7] was “inactive”.
With `O=C(O)c1cc(Oc2ccc(C(F)(F)F)cc2Cl)ccc1[N+](=O)[O-]` the outcome [1] was “inactive”, the outcome [2] was “inactive” and the outcome [3] was “inactive”. The outcome [4] was “inactive”, the outcome [8] was “inactive” and the outcome [5] was “inactive”. The outcome [6] was “inactive” and the outcome [7] was “inactive”.
For `CC1(C(=O)Nc2ccc(O)c(Cl)c2Cl)CCCCC1`, the outcome [1] was “inactive”, the outcome [2] was “inactive” and the outcome [3] was “inactive”. The outcome [4] was “inactive”, the outcome [5] was “inactive” and the outcome [6] was “inactive”. For the same compound, the outcome [7] was “inactive”.
In the case of `COP(=O)(OC)C(O)C(Cl)(Cl)Cl` (stereo not drawn), the outcome [1] is reported as “inactive”, the outcome [2] is reported as “inactive” and the outcome [3] is reported as “inactive”. The outcome [4] was “inactive”, the outcome [8] was “inactive” and the outcome [5] was “inactive”. For the same compound, the outcome [6] was “inactive” and the outcome [7] was “inactive”.
For `CCOC(=O)CC(SP(=O)(OC)OC)C(=O)OCC` (stereo not drawn), the outcome [1] was “inactive”, the outcome [2] was “inactive” and the outcome [3] was “inactive”. For the same compound, the outcome [4] was “inactive”, the outcome [8] was “inactive” and the outcome [5] was “inactive”. For the same compound, the outcome [6] was “inactive” and the outcome [7] was “inactive”.
With `S=C1NCCN1` the outcome [1] was “inactive”, the outcome [2] was “inactive” and the outcome [3] was “inactive”. The outcome [4] was “inactive”, the outcome [8] was “inactive” and the outcome [5] was “inactive”. The outcome [6] was “inactive” and the outcome [7] was “inactive”.
In the case of `Cc1ccn2nc(S(=O)(=O)Nc3c(F)cccc3F)nc2n1`, the outcome [1] is reported as “inactive”, the outcome [2] is reported as “inactive” and the outcome [3] is reported as “inactive”. For the same compound, the outcome [4] was “inactive”, the outcome [8] was “inactive” and the outcome [5] was “inactive”. For the same compound, the outcome [6] was “inactive” and the outcome [7] was “inactive”.
